Results on 53 compounds are retold here after ChEMBL document CHEMBL3988442, “University of Dundee, Small-Polar-MMV Screening Library” (2021).

This test deals with Leishmania donovani. In words: Leishmania intramacrophage assay. The arrangement: scale not given: in the data most compounds retested in dose-response had high values. The class given is functional, organism-based.

Screen size: about 69,000 compounds; about 1,000 (1.4%) showed an effect of 50% or more. The list comes from a sample in which strong results are over-represented; it also holds similar structures and randomly drawn compounds.

`CC(=O)N1CCC2(CC1)CCN(C(=O)c1ccc(F)c(C(F)(F)F)c1)C2`: the “Percent Effect” value (30.3 µM, […]) is given as -8.189%.

With `COc1ccnc(N2CCc3ccc(OC(F)F)cc3C2)n1`, under “30.3 µM, […]”, the “Percent Effect” value was -15.45%.

Turning to `COc1cccc(O[C@H]2CCN(c3nc(C)cc(C)n3)CC[C@@H]2O)c1`, the “Percent Effect” value (30.3 µM, […]) is listed as -35.99%.

For the compound `COc1ccc2c(c1)CN(c1cc(N3CCCC3CO)ncn1)CC2` (stereo not drawn), the “Percent Effect” value (30.3 µM, […]) came out at 11.17%.

Consider `Cc1cc(C)nc(N2CCc3ccc(OC(F)F)cc3C2)n1`, for which the “Percent Effect” value (30.3 µM, […]) was 84.87%.

Regarding `COc1ccc2c(c1)CN(c1nc(C)cc(C)n1)CC2`, where the note is “30.3 µM, […]”, the “Percent Effect” value worked out at 98.91%.

As to `COc1ccc(C2CN(c3nc(C)cc(C)n3)CCN2C(C)=O)cc1` (stereo not drawn), the “Percent Effect” value (30.3 µM, […]) turned out to be 30.74%.

`O=C(CNC(=O)C1(c2ccc(F)cc2F)CCC1)Nc1cccnc1`: the “Percent Effect” value (30.3 µM, […]) is on record as -11.9%.

Regarding `COc1cccc2c1OCC(CNC(=O)CN(C)C1CCCC1)C2` (stereo not drawn), the “Percent Effect” value (30.3 µM, […]) is on record as -18.43%.

As to `CC(C)CN1C(=O)CC[C@H]2CN(C(=O)Cn3ccccc3=O)CC[C@H]21`, the “Percent Effect” value (30.3 µM, […]) was found to be 3.813%.

In the case of `CC(C)N1CCCC(C(=O)N2CCN(c3nsc4ccccc34)CC2)C1` (stereo not drawn), the “Percent Effect” value (30.3 µM, […]) amounted to 77.99%.

Regarding `NC(=O)N1CCCC(C(=O)N2CCN(c3nsc4ccccc34)CC2)C1` (stereo not drawn), under “30.3 µM, […]”, the “Percent Effect” value is 34.33%.

In the case of `CCN1CC(C(=O)N2CCN(c3nsc4ccccc34)CC2)CCC1=O` (stereo not drawn), the “Percent Effect” value (30.3 µM, […]) came out at 22.5%.

In the case of `COc1c(C2CCCN2C(=O)CCNc2ncccn2)c(C)nn1C` (stereo not drawn), the “Percent Effect” value (30 µM) was 5.312%.

In the case of `COc1ccc(CN(C(=O)C2CCCS2)c2ccncc2)cc1` (stereo not drawn), the “Percent Effect” value (30.3 µM, […]) is -1.322%.

For `COc1ccc(Oc2ccc(C(F)(F)F)cn2)cc1CN1CCCC1`, the “Percent Effect” value (30.3 µM, […]) came out at 2.243%.

`COc1cc(Oc2ccc(C(F)(F)F)cn2)ccc1CN1CCCC1`: for the setting “30.3 µM, […]”, the “Percent Effect” value is 61.15%.

As for `COc1cc(Oc2ccc(C#N)cn2)ccc1CN1CCCC1`, under “30.3 µM, […]”, the “Percent Effect” value is listed as 2.326%.

As for `CCOCCC(=O)Nc1ccnn1-c1ccc(Cl)cc1`, for the setting “30.3 µM, […]”, the “Percent Effect” value worked out at 0.3355%.

Turning to `COCCOCC(=O)Nc1ccnn1-c1ccc(Cl)cc1`, under “30.3 µM, […]”, the “Percent Effect” value stood at 23.94%.

As for `COCC(=O)Nc1ccnn1-c1ccc(Cl)cc1`, the “Percent Effect” value (30.3 µM, […]) is recorded as 82.71%.

Regarding `Cc1n[nH]c(C)c1CCN(C)c1ccc(-c2nc(C3CC3)no2)cn1`, the “Percent Effect” value (30.3 µM, […]) was determined as 22.75%.

Take `Cc1nc(CCNC(=O)C(N)c2c(C)n[nH]c2C)sc1C` (stereo not drawn): where the note is “30.3 µM, […]”, the “Percent Effect” value is given as 7.254%.

Regarding `Cc1nc(CNC(=O)NC2CCN(c3cccc(Cl)c3)C2)no1` (stereo not drawn), the “Percent Effect” value (30.3 µM, […]) was found to be 40.16%.

On to `CC(C)c1n[nH]c(C2CN(Cc3ncc[nH]3)CCO2)n1` (stereo not drawn), for which the “Percent Effect” value (30.3 µM, […]) is recorded as -15.06%.

In the case of `CC(C)c1n[nH]c(C2CN(Cc3ccno3)CCO2)n1` (stereo not drawn), the “Percent Effect” value (30.3 µM, […]) worked out at 53.56%.

Turning to `Cc1nc(CN2CCOC(c3nc(C(C)C)n[nH]3)C2)oc1C` (stereo not drawn), the “Percent Effect” value (30 µM, 30.03 µM) is given as -6.521%.

As to `Cc1cnn(CCNCc2ccc(S(C)(=O)=O)cc2)c1`, the “Percent Effect” value (30.3 µM, […]) was -1.29%.

Turning to `CC(C)CCc1n[nH]c(C(=O)O)c1Br`, the “Percent Effect” value (30.3 µM, […]) is 1.329%.

Consider `O=C(O)C(F)(F)F.O=C(c1ccco1)N1CCO[C@@H]2CN(CC3CC3)CC[C@@H]2C1`, for which the “Percent Effect” value (30.3 µM, […]) is listed as 52.8%.

As to `O=C(O)C(F)(F)F.O=C(c1ccco1)N1CC[C@@H]2CN(C3CCOCC3)CCO[C@@H]2C1`, the “Percent Effect” value (30.3 µM, […]) was found to be 39.91%.

In the case of `O=C(O)C(F)(F)F.O=C(c1ccco1)N1CCO[C@@H]2CN(Cc3nccs3)CC[C@@H]2C1`, where the note is “30.3 µM, […]”, the “Percent Effect” value was 43.58%.

As to `CCS(=O)(=O)N1CC[C@H]2[C@H]1CC(=O)N2Cc1csc(C)n1`, the “Percent Effect” value (30.3 µM, […]) came out at 11.91%.

On to `O=C(C1CCOCC1)N1C[C@H]2CCC[C@@]2(COCc2ccccn2)C1`, for which the “Percent Effect” value (30.3 µM, […]) is recorded as 39.51%.

With `O=C(C1CCC1)N1C[C@@H]2CC[C@H](C1)N(S(=O)(=O)c1ccccc1)C2`, for the setting “30.3 µM, […]”, the “Percent Effect” value is given as -6.923%.

With `O=C1CCC(=O)c2oc3ccc(Br)cc3c2N1`, the “Percent Effect” value (30.3 µM, […]) was -16.45%.

With `Cc1cc(Nc2cnccn2)cc(C2CCCN2)n1` (stereo not drawn), the “Percent Effect” value (30.3 µM, […]) is recorded as 50.63%.

As for `Cc1nc(Nc2cnccn2)cc(C2CCCN2)n1.Cl` (stereo not drawn), the “Percent Effect” value (30.3 µM, […]) was -4.51%.

`Cc1cc(Nc2cnccn2)cc(C2CCCNC2)n1` (stereo not drawn): the “Percent Effect” value (30.3 µM, […]) is listed as -25.49%.

Take `CSC1(CNC(=O)CCc2ccc(Cl)s2)CCOCC1`: the “Percent Effect” value (30.3 µM, […]) is given as -1.683%.

On to `COCCN1CCC(CNC(=O)c2ccnc(-n3ccnc3)c2)CC1`, for which, where the note is “30.3 µM, […]”, the “Percent Effect” value is -33.66%.

Turning to `CCOCC1CN(Cc2ccoc2)Cc2cn(CC3CC3)nc21` (stereo not drawn), the “Percent Effect” value (30.3 µM, […]) came to 26.22%.

Take `CCS(=O)(=O)N1CCCC(c2nccn2Cc2ccccn2)C1` (stereo not drawn): the “Percent Effect” value (30.3 µM, […]) is 2.474%.

For the compound `CCS(=O)(=O)N1CCN(C(=O)NC(C)C)CC2(CC(=O)N(C)C2)C1` (stereo not drawn), for the setting “30.3 µM, […]”, the “Percent Effect” value is reported as 15.87%.

For `CCC(CO)NCc1ccc(-c2ccccc2F)o1` (stereo not drawn), the “Percent Effect” value (30.3 µM, […]) is on record as 4.793%.

Turning to `CCC(CO)NCc1ccc(-c2ccc(F)cc2)o1.Cl` (stereo not drawn), the “Percent Effect” value (30.3 µM, […]) is reported as 4.62%.

Consider `CCC(CO)NCc1ccc(-c2ccc(Br)cc2)o1.Cl` (stereo not drawn), for which the “Percent Effect” value (30.3 µM, […]) came to 86.07%.

As to `CCCn1nnc(NCc2ccc(-c3ccc(Br)cc3)o2)n1`, the “Percent Effect” value (30.3 µM, […]) is -28.31%.

Take `CCC(CO)NCc1ccc(-c2ccccc2)o1.Cl` (stereo not drawn): the “Percent Effect” value (30.3 µM, […]) turned out to be 7.098%.

As for `CCn1nnc(NCc2ccc(-c3ccc(Br)cc3)o2)n1`, the “Percent Effect” value (30.3 µM, […]) is 4.739%.

Turning to `CC(NCc1ccc(-c2ccc(Cl)cc2)o1)c1nnc2n1CCC2` (stereo not drawn), the “Percent Effect” value (30.3 µM, […]) is listed as -2.109%.

With `CCC(CO)NCc1ccc(-c2ccc(F)c(Cl)c2)o1.Cl` (stereo not drawn), for the setting “30.3 µM, […]”, the “Percent Effect” value was determined as 76.93%.

Regarding `CCC(CO)NCc1ccc(-c2ccc(Cl)cc2)o1.Cl` (stereo not drawn), under “30.3 µM, […]”, the “Percent Effect” value is 78.06%.
